PP5 inh: blocks human protein phosphatase 5 activity | purified PP5c, OMFP substrate fluorescence | inhibition, % at 6.7 µM | actives 0.18% (n = 320,000);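 active = inhibition above the campaign's mean inhibition across all tested compounds plus 3 SD, cut at about 9.5% in these data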
Mdm2 MdmX PPI: inhibitors of human Mdm2/MdmX interaction; actives 3% (n = 330,000); O15151+Q00987; AID 485346; inhibition, % at 8 µM; SaOS-2 split-luciferase Mdm2/MdmX complementation, luminescence;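 active = inhibition of at least 50% at 8 µM in the primary screen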
PP1 inh: counter-screen for PP5 inhibitors: inhibitors of human PP1-alpha | actives 0.9% (n = 320,000) | purified PP1alpha, OMFP fluorescence | inhibition, % at 6.7 µM | P62136;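 active = inhibition above the mean inhibition of all tested compounds plus 3 SD, computed separately for each screening campaign, cut at about 15% in these data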
Target sequence (P62136 whole entry, looked up): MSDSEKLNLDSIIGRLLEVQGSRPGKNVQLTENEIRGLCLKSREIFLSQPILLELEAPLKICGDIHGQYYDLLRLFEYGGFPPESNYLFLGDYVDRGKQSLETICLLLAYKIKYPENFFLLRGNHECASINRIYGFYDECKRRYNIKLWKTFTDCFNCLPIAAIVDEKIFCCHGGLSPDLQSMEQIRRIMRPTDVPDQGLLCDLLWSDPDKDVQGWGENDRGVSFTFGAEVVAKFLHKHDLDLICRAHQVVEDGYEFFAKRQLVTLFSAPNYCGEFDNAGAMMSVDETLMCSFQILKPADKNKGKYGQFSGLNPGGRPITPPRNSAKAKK
Calb FLC: affects C. albicans growth with fluconazole | AID 1979 | actives 0.57% (n = 300,000) | C. albicans CaCi-2 (fluconazole-resistant clinical isolate) + fluconazole, Alamar Blue growth, 48 h | growth inhibition, % (test concentration not listed);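 active = growth inhibition above about 58% in most replicates, limit read from the data, passing the limit was not always enough; inconclusive = exactly half the replicates above a set limit; inactive = most replicates below a set limit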;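 also: all wells also contain fluconazole at 8 µg/ml as a sub-toxic cotreatment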
Beta cell apopt: beta cell apoptosis inhibition; INS-1E cytokine-induced death, ATP luminescence, 48 h; percent of positive-control rescue, neutral wells zero; protection from apoptosis, % (concentration not given with the values); actives 0.8% (n = 300,000); AID 435005;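 active = Every replicate reaches about 75%, or at least half do and their mean reaches it too, limit read from the data; inconclusive = At least half of replicates reach the limit but their mean does not; inactive = Under half of replicates reach the limit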;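 also: higher means more ATP so stronger rescue from cytokine killing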
CSC inhib: blocks cancer stem cells; AID 2717; inhibition, % at 7.5 µM; cancer stem cell-like cells viability, luminescence; actives 1.1% (n = 300,000); in the data active = inhibition above about 75%; inconclusive = no clear call, values can overlap the other calls; tested in HMLE shEcad cells
PP5 conf: confirmation of human PP5 phosphatase inhibitors; shares compounds with PP5 inh; Purified PP5, fluorogenic phosphatase substrate, fluorescence; inhibition, % at 6.7 µM; actives 22% (n = 460); AID 2331; in the data active = inhibition above about 9.5%
PP1 counter 3x: PP1 phosphatase inhibition, counter-screen for PP5 inhibitors. actives 4% (n = 460). inhibition, % at 6.7 µM. PP1 enzyme, fluorescent phosphatase substrate. shares compounds with PP5 inh; in the data active = inhibition above about 16%
Mdm2-MdmX conf: confirmation of human Mdm2/MdmX interaction inhibitors | actives 55% (n = 10,000) | inhibition, % at 8 µM | Mdm2-MdmX binding, luminescent assay | shares compounds with Mdm2 MdmX PPI; in the data active = inhibition above about 40%
Full FLuc ctr: inhibits full-length luciferase, flagging false Mdm2/MdmX hits; SaOS-2 full-length luciferase counterscreen, luminescence; actives 77% (n = 6,200); inhibition, % at 8 µM; shares compounds with Mdm2 MdmX PPI;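 active = mean inhibition at 8 µM reaching about 37%, which flags the compound as non-specific, limit read from the data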;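 also: p53-null SaOS-2 cells with luciferase driven by a doxycycline-inducible promoter; compound on cells about two nights before reading with doxycycline added after day one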
A number is an active result. Rows were chosen to be rich in hits. Some 4.9% of all compounds tested hit in one or more screens of this group.

Cc1ccccc1Oc1ccc(NC(=O)C2CC=CCC2C(=O)O)cc1 (configuration not stated) was read as PP5 inh inactive, Mdm2 MdmX PPI inactive, PP1 inh inactive, Calb FLC inactive, Beta cell apopt inactive and CSC inhib inactive.
`CN(C(=O)CSc1nc(N)cc(N)n1)C1CCS(=O)(=O)C1` (configuration not stated) gave PP5 inh inactive, Mdm2 MdmX PPI inactive, PP1 inh inactive, Calb FLC inactive and Beta cell apopt inactive.
CCN1CCN(c2ncnc3c2cnn3-c2ccccc2)CC1 was read as PP5 inh inactive, Mdm2 MdmX PPI inactive, PP1 inh inactive, Calb FLC inactive, Beta cell apopt inactive and CSC inhib inactive.
`Cc1ccc(OC(F)F)c(NC(=O)Nc2cccc(C(F)(F)F)c2)c1` gave PP5 inh 13, Mdm2 MdmX PPI 88, PP1 inh inactive, Calb FLC inactive, Beta cell apopt inactive, CSC inhib inactive, PP5 conf inactive, PP1 counter 3x inactive, Mdm2-MdmX conf 59 and Full FLuc ctr inactive.
`CC(C)(C)OC(=O)NCCCC[C@H](NC(=O)c1[nH]cnc1C(=O)Nc1ccccc1)C(=O)OC(C)(C)C` gave PP5 inh 11, Mdm2 MdmX PPI inactive, PP1 inh inactive, Calb FLC inactive, Beta cell apopt inactive, PP5 conf inactive and PP1 counter 3x inactive.
For Cc1onc(-c2c(Cl)cccc2Cl)c1C(=O)N/N=C(\N)COc1ccc(Cl)cc1 the results were PP5 inh 12, Mdm2 MdmX PPI 72, PP1 inh inactive, Calb FLC 93, Beta cell apopt 91, CSC inhib 101, PP5 conf inactive, PP1 counter 3x inactive, Mdm2-MdmX conf 82 and Full FLuc ctr 40.
`CC(C)C[C@H](NC(=O)c1[nH]cnc1C(=O)N[C@@H](C)C(=O)OC(C)(C)C)C(=O)OC(C)(C)C` gave PP5 inh 11, Mdm2 MdmX PPI 63, PP1 inh inactive, Calb FLC inactive, Beta cell apopt inactive, CSC inhib inactive, PP5 conf inactive, PP1 counter 3x inactive and Mdm2-MdmX conf inactive.
Nc1nc(CCl)nc(Nc2ccccc2)n1 was read as PP5 inh inactive, Mdm2 MdmX PPI inactive, PP1 inh inactive, Calb FLC inactive, Beta cell apopt inactive and CSC inhib inactive.
For CCOc1ccc(C(=O)/C=C/c2cn(CN3CCN(C)CC3)c3ccccc23)cc1 the results were PP5 inh 11, Mdm2 MdmX PPI inactive, PP1 inh inactive, Beta cell apopt inactive, CSC inhib 100, PP5 conf inactive and PP1 counter 3x inactive.
`CC(C)CNC(=O)c1ccc(COc2ccc(Cl)cc2Cl)o1` gave PP5 inh inactive, Mdm2 MdmX PPI inactive, PP1 inh inactive, Calb FLC inactive, Beta cell apopt inactive and CSC inhib inactive.
`CC1CCCC(NC(=O)CN2C(=O)c3cccnc3Oc3ccc(Cl)cc32)C1C` (configuration not stated) gave PP5 inh inactive, Mdm2 MdmX PPI inactive, PP1 inh inactive, Calb FLC inactive, Beta cell apopt inactive and CSC inhib inactive.
`Cc1ccccc1CS(=O)(=O)c1cn(CC(=O)N2CCOCC2)c2ccccc12` gave PP5 inh inactive, Mdm2 MdmX PPI inactive, PP1 inh inactive, Calb FLC inactive, Beta cell apopt inactive and CSC inhib inactive.
`CC1(C)CC(Cc2nc(=S)[nH][nH]2)C(=O)O1` (configuration not stated) gave PP5 inh inactive, Mdm2 MdmX PPI inactive, PP1 inh inactive, Calb FLC inactive, Beta cell apopt inactive and CSC inhib inactive.
`COc1ccc2[nH]c(=O)c(CN(Cc3cccs3)S(=O)(=O)c3c(C)ccc4nsnc34)cc2c1` gave PP5 inh 9.8, Mdm2 MdmX PPI 64, PP1 inh inactive, Calb FLC inconclusive, CSC inhib inactive, PP5 conf inactive, PP1 counter 3x inactive, Mdm2-MdmX conf 68 and Full FLuc ctr 73.
For O=C(N/N=C\c1c(O)ccc2ccccc12)c1ccc(Cn2cccn2)o1 the results were PP5 inh 19, Mdm2 MdmX PPI 75, PP1 inh inactive, Calb FLC inactive, Beta cell apopt 79, CSC inhib inactive, PP5 conf inactive, PP1 counter 3x inactive, Mdm2-MdmX conf 74 and Full FLuc ctr inactive.
`CCCCn1c(NC(=O)c2ccccc2Cl)c(C#N)c2nc3ccccc3nc21` gave PP5 inh 12, Mdm2 MdmX PPI 58, PP1 inh inactive, Calb FLC inactive, Beta cell apopt inactive, CSC inhib inactive, PP5 conf 40, PP1 counter 3x 27 and Mdm2-MdmX conf inactive.
`O=C(c1cc(-c2ccncc2)nc2ccc(Br)cc12)N1CCN(c2ccccn2)CC1` gave PP5 inh inactive, Mdm2 MdmX PPI inactive, PP1 inh inactive, Calb FLC inactive, Beta cell apopt inactive and CSC inhib inactive.
Cn1c(=O)c2c(nc(NCCNC(=O)c3ccco3)n2Cc2ccc(Cl)cc2Cl)n(C)c1=O was read as PP5 inh inactive, Mdm2 MdmX PPI inactive, PP1 inh inactive, Calb FLC inactive, Beta cell apopt inactive and CSC inhib inactive.
For O=C(Nc1ccc(OCC(F)(F)C(F)F)c(C(F)(F)F)c1)c1ccccc1O the results were PP5 inh 11, Mdm2 MdmX PPI 94, PP1 inh inactive, Calb FLC inactive, Beta cell apopt 122, CSC inhib inactive, PP5 conf inactive, PP1 counter 3x inactive, Mdm2-MdmX conf 92 and Full FLuc ctr inactive.
Screening CCOc1ccccc1/C=N/NC(=O)c1cccc(S(=O)(=O)N(CC)CC)c1 returned PP5 inh inactive, Mdm2 MdmX PPI inactive, PP1 inh inactive, Calb FLC inactive, Beta cell apopt inactive and CSC inhib inactive.
For Clc1ccc(-c2cn(-c3ccc(Cl)cc3)c3[n+]2CCCCC3)cc1 the results were PP5 inh inactive, Mdm2 MdmX PPI inactive, PP1 inh inactive, Calb FLC inactive, Beta cell apopt inactive and CSC inhib inactive.
`Cc1ccccc1OCc1nc2ccccc2c(=O)n1/N=C/c1cn[nH]c1-c1ccccc1` gave PP5 inh inactive, Mdm2 MdmX PPI inactive, PP1 inh inactive, Calb FLC inactive, Beta cell apopt inactive and CSC inhib inactive.
COc1ccc2oc(C(=O)OCC(=O)NCc3ccccc3OC)c(C)c2c1 was read as PP5 inh inactive, Mdm2 MdmX PPI inactive, PP1 inh inactive, Calb FLC inactive, Beta cell apopt inactive and CSC inhib inactive.
C=CCn1c(SCC(=O)NC2CCCC2)nnc1-c1ccccn1 was read as PP5 inh inactive, Mdm2 MdmX PPI inactive, PP1 inh inactive, Calb FLC inactive, Beta cell apopt inactive and CSC inhib inactive.

Assay outcomes from PubChem BioAssay.
